Screens (PubChem BioAssay)
TMEM16A inh – inhibitors of mouse TMEM16A calcium-activated chloride channel | Q8BHY3 | HEK293 TMEM16A/YFP iodide influx fluorescence, ionomycin | normalized B-score (activity score, 25-100; higher = stronger inhibition) at 10 µM | hit rate 1.2% among 310,000 | AID 588511;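 active = ratio plate-corrected score three or more library SD toward inhibition, starting fluorescence score within five deviations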;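 also: score derived from kinetic fluorescence span divided by baseline fluorescence per well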
ANO1 activ – activators or potentiators of mouse TMEM16A chloride channel. Q8BHY3. HEK293 TMEM16A/YFP-H148Q/I152L, iodide quench fluorescence; active compounds read low. B-score at 10 µM. hit rate 0.3% among 340,000. AID 623877;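 active = fluorescence-ratio B-score plate-corrected deviation score at least 3 library SD below zero, with starting fluorescence score within 5 deviations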;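 also: channel opened by trigger with iodide after compound preincubation; score built on the fluorescence ratio of max minus min over baseline; more negative score means more quench and so TMEM16A activation or potentiation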
PP5 primary – inhibitors of human protein phosphatase 5 (PP5); P53041; purified PP5c, OMFP substrate fluorescence; inhibition, % at 6.7 µM; hit rate 0.18% among 320,000; AID 1987;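 active = inhibition above the campaign's mean inhibition across all tested compounds plus 3 SD, cut at about 9.5% in these data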;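 also: 0% = DMSO only and 100% = 100 µM cantharidin control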
PP1 counter – counter-screen for PP5 inhibitors: inhibitors of human PP1-alpha | purified PP1alpha, OMFP fluorescence | inhibition, % at 6.7 µM | P62136 | hit rate 0.9% among 320,000 | AID 2235;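 active = inhibition above the mean inhibition of all tested compounds plus 3 SD, computed separately for each screening campaign, cut at about 15% in these data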
FID counter – displaces DNA intercalator in HCV helicase counter-screen; DNA fluorescent intercalator displacement, fluorescence; inhibition, % at 7.9 µM; hit rate 0.17% among 290,000; in the data active = inhibition above about 37%;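 also: 0% = vehicle and 100% = reference compound; higher means more ethidium bromide displaced from hairpin DNA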
PREPL inh – human PREPL enzyme inhibition; Q4J6C6; recombinant PREPL, fluorescence polarization activity-based probe; inhibition, % at 5.96 µM; hit rate 0.68% among 320,000; AID 2751;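 also: 0% = enzyme with DMSO and 100% = wells lacking enzyme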
Target sequence (Q4J6C6 whole entry, looked up): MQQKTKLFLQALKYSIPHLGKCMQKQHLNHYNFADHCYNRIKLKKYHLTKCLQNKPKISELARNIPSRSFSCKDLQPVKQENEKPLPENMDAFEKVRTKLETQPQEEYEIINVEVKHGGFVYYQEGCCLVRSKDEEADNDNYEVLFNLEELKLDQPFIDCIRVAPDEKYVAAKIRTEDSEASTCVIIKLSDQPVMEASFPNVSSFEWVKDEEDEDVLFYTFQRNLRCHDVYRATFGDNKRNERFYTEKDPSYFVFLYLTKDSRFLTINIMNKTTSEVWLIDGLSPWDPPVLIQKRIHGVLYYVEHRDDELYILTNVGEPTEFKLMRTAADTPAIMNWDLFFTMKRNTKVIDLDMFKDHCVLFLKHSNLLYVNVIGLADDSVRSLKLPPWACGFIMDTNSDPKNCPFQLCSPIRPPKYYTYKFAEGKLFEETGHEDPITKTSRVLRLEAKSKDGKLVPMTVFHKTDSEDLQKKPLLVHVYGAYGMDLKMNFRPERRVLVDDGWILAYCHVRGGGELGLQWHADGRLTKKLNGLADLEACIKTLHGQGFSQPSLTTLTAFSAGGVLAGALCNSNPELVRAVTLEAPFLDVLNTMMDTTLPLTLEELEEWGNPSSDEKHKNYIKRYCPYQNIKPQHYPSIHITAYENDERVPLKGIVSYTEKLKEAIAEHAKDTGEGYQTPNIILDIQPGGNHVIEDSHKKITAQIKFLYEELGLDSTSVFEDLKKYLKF
PREPL confirm – human PREPL inhibition, confirmation | shares compounds with PREPL inh | recombinant PREPL, fluorescence polarization activity probe | hit rate 67% among 2,000 | inhibition, % at 5.96 µM;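 also: 0% = protein with DMSO and 100% = wells lacking protein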
Active calls of the source: *; i = inactive; . = not tested or not shown. Shown are actives, neighbours in structure and some others; about 2.7% of the full set was active somewhere. Rule as the data show it, unless noted: active = inhibition above about 43%; inactive = the rest.

SMILES	TMEM16A inh	ANO1 activ	PP5 primary	PP1 counter	FID counter	PREPL inh	PREPL confirm
Cc1ccc(CNc2ccc(N3CCOCC3)cc2)cc1	i	i	-3.9	0.8	-3.7	44.1*	33.9
O=C(CN1CCN(c2ccccn2)CC1)Nc1cc(C(F)(F)F)ccc1Cl	i	i	2.5	1.6	-23.5	46.9*	30.5
O=C(CN1C(=O)C2CC=CCC2C1=O)N1CCN(c2ccc([N+](=O)[O-])cc2)CC1 (stereo not drawn)	i	i	3.6	-2.7	-7.6	48.4*	32.5
CC(C)N=c1cc2n(-c3ccc(Cl)cc3)c3ccccc3nc-2cc1Nc1ccc(Cl)cc1	i	i	4.7	3.5	.	45.5*	48.2*
CN(C)c1cccc(C(=O)NCC(c2ccco2)N(C)C)c1 (stereo not drawn)	i	i	1.0	0.6	0.1	15.6	.
Cc1ccc(C2CC(c3cccc(Cl)c3)n3nc(N)nc3N2)cc1 (stereo not drawn)	i	i	-1.9	-4.2	-21.3	51.0*	51.5*
COc1ccc(NS(=O)(=O)c2cn(C)cn2)c(OC)c1	i	i	-0.2	-4.4	-4.3	16.8	.
O=C(Cn1c(NCCCO)nc2ccccc21)c1ccc(Cl)cc1Cl	i	i	-0.7	-1.2	16.1	33.9	.
O=C(NCC(=O)N1CCN(Cc2ccccc2)CC1)c1cc(Cl)cc([N+](=O)[O-])c1	.	i	.	.	.	12.5	.
O=C1N[C@@H](c2ccccc2)COC(=O)[C@@H](Cc2ccc(F)cc2)C/C=C\C[C@@H]1CC(=O)N(CCO)Cc1ccccc1	.	i	.	.	.	51.6*	40.7
COc1cccc(C2=CC(c3ccc(N(C)C)cc3)n3nnnc3N2)c1 (stereo not drawn)	i	i	0.8	6.1	-16.1	70.0*	54.2*
COc1cc2sc3cc(NCCCN4CCOCC4)ccc3c(=O)c2cc1OC	.	i	.	.	.	22.9	.
NS(=O)(=O)c1ccc(CNC(=O)c2cc(=O)c3cc(Cl)ccc3o2)cc1	i	i	0.6	4.7	-3.6	5.5	.
O=C(Nc1ccccn1)c1ccc([N+](=O)[O-])cc1Cl	i	i	-2.4	-2.6	0.0	2.9	.
O=C(C[C@@H]1C/C=C\C[C@@H](Cc2ccc(F)cc2)C(=O)OC[C@H]2CCCN2C1=O)NCCO	.	i	.	.	.	29.7	.
CCN(CC)CCCC(C)NC(=O)c1c(NC(=O)c2ccccc2)sc2c1CCCC2 (stereo not drawn)	i	i	-1.3	-1.0	28.3	46.0*	39.8
CCCc1cc(=O)[nH]c(SCC(=O)Nc2oc(C)c3c(C)n[nH]c(=O)c23)n1	i	i	-0.2	-2.4	.	4.6	.
N#CCSc1ccccc1NC(=O)COC(=O)CCN1C(=O)C2CC=CCC2C1=O (stereo not drawn)	.	i	4.3	-3.7	.	22.7	.
Cc1ccc(NC(=O)c2ccc3c(c2)N(CC(=O)N2CCCCC2)C(=O)C(C)(C)O3)cc1	i	i	2.3	-0.8	-7.9	48.5*	40.1
C=CCC[C@@H](Cc1ccc(F)cc1)C(=O)OC[C@H]1CCCN1C(=O)[C@@H](CC=C)CC(=O)N[C@H](CO)Cc1ccccc1	.	i	.	.	.	35.8	.
CC1CCC(C(C)C)C(OC(=O)C[n+]2cc(-c3ccc(Cl)cc3)n3c2CCCCC3)C1 (stereo not drawn)	i	i	3.0	0.9	28.7	46.9*	44.0*
CCOC(=O)c1ccc(S(=O)(=O)NNc2ccc(C(F)(F)F)cn2)cc1	.	i	.	.	.	8.8	.
COc1ccc(Nc2nnc(SC(C(=O)Nc3ccc(OC)c(Cl)c3)c3ccccc3)s2)cc1 (stereo not drawn)	i	i	4.5	3.4	0.8	46.6*	42.4
CC(=O)C1=C(O)C(=O)N(c2nccs2)C1c1ccccc1F (stereo not drawn)	i	i	-0.9	-0.5	1.5	1.7	.
O=C(NCCCNC(=O)c1ccco1)c1cccc(F)c1	i	i	-2.5	8.3	-4.2	-8.1	.
SMILES	TMEM16A inh	ANO1 activ	PP5 primary	PP1 counter	FID counter	PREPL inh	PREPL confirm
CC1=Nc2ccccc2/C1=C\c1sc(Nc2ccc(C)cc2)nc1O	i	i	3.0	2.9	1.0	52.0*	45.7*
O=C(Nc1cc(S(=O)(=O)Nc2ccccc2Cl)ccc1O)c1ccc(F)cc1F	.	i	.	.	.	16.3	.
O=C1C(=O)N(Cc2cccnc2)C(c2cccc([N+](=O)[O-])c2)/C1=C(/O)c1ccc2c(c1)OCO2 (stereo not drawn)	i	i	4.5	0.7	-51.0	-1.4	.
Cc1cc(=O)oc2cc(OCC(=O)Nc3ccc(S(=O)(=O)N(C)C)cc3)ccc12	i	i	7.9	-3.1	-10.4	-24.1	.
O=C(COC(=O)Cc1ccc(S(=O)(=O)N2CCOCC2)s1)Nc1ccc([N+](=O)[O-])cc1	.	i	4.5	-0.2	.	45.4*	38.1
CC(C)Cn1c(N)c(C(=O)COC(=O)c2cc(-c3ccccc3)nc3ccccc23)c(=O)n(C)c1=O	i	i	0.5	1.3	-2.0	-7.2	.
O=C1c2ccccc2-c2onc3c(N4CCN(CCO)CC4)cc(N4CCN(C(=O)c5ccco5)CC4)c1c23	i	i	1.9	7.1	18.0	44.7*	55.7*
O=C1OC[C@@H]2CCCN2C(=O)[C@@H](CC(=O)N(CCO)Cc2ccccc2)C/C=C\CC[C@H]1Cc1ccc(F)cc1	.	i	.	.	.	43.8*	30.4
Cc1cccc(N2CCN(S(=O)(=O)c3ccc(S(=O)(=O)N4CCCC4)cc3)CC2)c1C	i	i	-0.1	-2.1	0.7	-24.9	.
O=[N+]([O-])c1ccc(N2CCN(Cc3cccc([N+](=O)[O-])c3)CC2)cc1	i	i	0.6	5.9	3.4	44.9*	44.2*
Cc1nnsc1NC(=O)OCc1ccccc1Cl	i	i	4.6	-3.4	-0.7	-1.3	.
CCN1c2ccccc2N(C)C1(C)c1ccccc1 (stereo not drawn)	i	i	5.2	2.0	3.8	78.8*	27.1
CCSc1nnc(NC(=O)C2CCCCC2)s1	i	i	3.0	2.1	-9.3	4.6	.
CCOc1cc(CNc2ccc(O)cc2)ccc1OCc1ccc(Cl)cc1Cl	i	i	8.7	1.0	-6.2	57.1*	50.8*
COc1cc2[nH]c3c(N4CCN(c5ccccn5)CC4)ncnc3c2cc1OC	i	i	4.8	-1.1	16.4	69.0*	69.2*
O=C(CCn1c(=O)oc2ccccc21)N1CCN(c2ccccc2F)CC1	i	i	-1.5	2.6	-22.0	62.1*	8.1
CC(C)(C)[C@@H]1COC(=O)[C@@H](Cc2ccc(F)cc2)C/C=C\C[C@H](CC(=O)N(CCO)Cc2ccccc2)C(=O)N1	.	i	.	.	.	56.4*	46.5*
COC(=O)c1ccc(N2CCN(c3ccccc3)CC2)c(NC(=O)C2CC2)c1	i	i	0.9	0.8	-1.0	50.2*	39.4
